Holding throughout (assay): NCI-60 one-dose screen, 48 h (100 = growth as untreated, 0 = no growth, -100 = all killed)
Common to all, as to conditions: 10 µM unless noted

For experiment [1], the system named is DU-145 prostate.
Experiment [2] deals with K-562 leukemia.
The test system of experiment [3] is MALME-3M melanoma.
Experiment [4] relates to MDA-MB-231 breast.
The subject of experiment [5] is RXF 393 renal.
Experiment [6] relates to SF-268 CNS.
The subject of experiment [7] is SF-295 CNS.
Experiment [8] deals with SF-539 CNS.
For experiment [9], the system named is UACC-257 melanoma.
Experiment [10] relates to M14 melanoma.
Experiment [11] concerns HCT-15 colon.
In experiment [12] the test system is HT29 colon.
Experiment [13] relates to SNB-75 CNS.
Experiment [14] has as its system SNB-19 CNS.
Experiment [15] has as its system U251 CNS.
The subject of experiment [16] is PC-3 prostate.
The test system of experiment [17] is SK-MEL-5 melanoma.
Experiment [18] has as its system UACC-62 melanoma.
Experiment [19] deals with SK-MEL-28 melanoma.

Molecules are shown by their SMILES. The panel holds about 83,000 compounds, 20% with a hit somewhere; the sample as a whole holds those more often.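 Plates (96-well) were seeded with cells, treated with compound at one concentration, and incubated for 48 hours before percent growth was determined.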 A number with no mark means an inactive call. Activity calls are given as the source filed them. How the source made its calls: active means growth percent below 10; inactive means the rest.

In the case of `O=C(/C=C/Nc1ccc(Cl)cc1)c1ccc2c(c1)Nc1ccccc1S2`, the growth in [1] is 33.5%; in [2], 49.2%; in experiment [3] it was 50.7%; in experiment [4], 26.8%; in [5] it was 14.5%; in experiment [6], 42.3%. Also, the growth in [7] is 23.4%; in [8], 8% (active); in [9], 74.5%; in experiment [10], 49.5%; in experiment [11], 67.1%; in [12] it was 28.7%. For the same compound, the growth is -24.4% (active) in [13]; 9.53% (active) in [14]; 31.5% in [15]; 29.8% in experiment [16]; 71.3% in [17]; 32% in experiment [18]. For the same compound, in [19], the growth is 65.9%.
Regarding `O=C(COc1ccc(NC(=O)Nc2ccc(Cl)c(Cl)c2)cc1)N=Nc1c(O)[nH]c2ccc(Cl)cc12`, the growth was -31.3% (active) in experiment [1]; 4.71% (active) in [2]; -76.6% (active) in [3]; -66.5% (active) in [4]; -53% (active) in experiment [5]; -12.3% (active) in [6]. Also, the growth in [7] is -61% (active); in [8] it was -90.2% (active); in experiment [9], -72.2% (active); in [10] it was -71.2% (active); in experiment [11] it was 30.6%; in experiment [12], -30.1% (active). In addition, the growth is -37.6% (active) in [13]; -13.8% (active) in experiment [14]; -84.5% (active) in experiment [15]; -2.39% (active) in experiment [16]; -83.8% (active) in experiment [17]; -33.1% (active) in [18]. For the same compound, in experiment [19], the growth is -81.4% (active).
For `COCOc1cc2oc(C(=O)N[C@@H](Cc3ccccc3)C(O)C(=O)NCc3ccccc3)c(C)c(=O)c2cc1OCOC` (stereo partly drawn), the growth is 52.8% in experiment [1]; 90.4% in [2]; 22.3% in [3]; 20.7% in experiment [4]; -23.7% (active) in experiment [5]; 65.8% in [6]. The growth was 89% in experiment [7]; 24.7% in experiment [8]; 61.1% in [9]; 82.9% in [10]; 94.4% in experiment [11]; 77.5% in experiment [12]. Further, the growth in [13] was 21.7%; in experiment [14] it was 47.3%; in experiment [15], 41.3%; in experiment [16], 101%; in experiment [17] it was 49.9%; in experiment [18], 63.6%. In addition, the growth in experiment [19] was 70.9%.
Take `Nc1nnc(-c2c[nH]c3ncc(Br)cc23)c(-c2c[nH]c3ccc(F)cc23)n1`: the growth in experiment [1] is 44%; in [2] it was 23%; in experiment [3], 13.7%; in experiment [4] it was 51.6%; in experiment [5] it was 40.9%; in experiment [6], 49%. The growth in experiment [7] is 35.1%; in [8] it was 34.8%; in experiment [9], 44.9%; in experiment [10], 23.4%; in experiment [11], 25.3%; in experiment [12], 21.8%. The growth in experiment [13] was 33.7%; in experiment [14], 50.6%; in experiment [15], 45.5%; in experiment [16], 58.6%; in [17], 0.13% (active); in experiment [18], 15.6%. Also, the growth in [19] is 29.8%.
For the compound `O=C1NC(=O)c2c1c1c3cc(Br)ccc3[nH]c1c1oc3ccc(F)cc3c21`, the growth in experiment [1] was -31.5% (active); in experiment [2], 4.29% (active); in [3], -31.1% (active); in [4], -25.3% (active); in experiment [5], -47.7% (active); in experiment [6], -22.6% (active). For the same compound, the growth in experiment [7] was -64.3% (active); in [8] it was -68.5% (active); in experiment [9], 48.4%; in experiment [10], 20%; in experiment [11], 21.5%; in experiment [12], 36.4%. Also, the growth in experiment [13] is -11.6% (active); in experiment [14], -16.9% (active); in [15] it was -55.5% (active); in experiment [16], -66% (active); in experiment [17] it was 2.9% (active); in experiment [18], 0.264% (active). Besides, the growth in experiment [19] is -20.7% (active).
Regarding `OCNc1ccc(-n2cnc3cc(-c4ccc(O)cc4)ccc32)cc1C(F)(F)F`, the growth was 28.6% in [1]; 17.2% in experiment [2]; 26.6% in experiment [3]; 38.6% in experiment [4]; 47.5% in [5]; 24.7% in experiment [6]. The growth was 4.48% (active) in experiment [7]; 23.5% in experiment [8]; 58.4% in experiment [9]; 11.9% in experiment [10]; 15.5% in [11]; 21.2% in experiment [12]. For the same compound, the growth is 17.6% in experiment [13]; 35.2% in experiment [14]; 16.8% in experiment [15]; 45.6% in experiment [16]; 3.27% (active) in [17]; 33.5% in experiment [18]. Further, the growth in experiment [19] is 27.5%.
Regarding `CC(=O)Nc1cccc(-c2nc3cc(-c4ccc(O)cc4)ccc3n2C)c1`, the growth in experiment [1] is 56.5%; in [2] it was 35.4%; in experiment [3] it was -4.44% (active); in [4], 49.1%; in experiment [5], 81.3%; in experiment [6], 42.8%. Also, the growth in [7] is 26%; in experiment [8] it was 57.2%; in experiment [9], -3.29% (active); in experiment [10], 24.5%; in experiment [11], 41.6%; in experiment [12], 62.6%. For the same compound, the growth was 62.5% in experiment [13]; 51.2% in experiment [14]; 58.7% in experiment [15]; 47.9% in experiment [16]; -9.75% (active) in experiment [17]; 15.7% in experiment [18]. In experiment [19], the growth was 27.3%.

Values taken from PubChem BioAssay (NCI).
